Each structure is given as a SMILES string. Inconclusive results are not listed. Activity calls are given as the source filed them. Unless noted, cut-off not given; nearly all actives show AC50 up to about 26 µM.

The results in this text go back to PubChem BioAssay.

Test [1] in a line: growth inhibition of DIPG glioma cells, dose response, cell-based, SU-DIPG-XVII, MIPE5.0, CellTiter-Glo, qHTS (AID 1347060).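 On AC50: cells exposed to compound for 48 hours before viability readout.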 The conditions noted are these: SU-DIPG-XVII viability, CellTiter-Glo ATP luminescence. For orientation: Cellular ATP, detected with luciferase, serves as a proxy for viable cell number.
The nature of test [2]: growth inhibition of DIPG glioma cells, dose response, cell-based, SU-DIPG-XIII, MIPE4.0, CellTiter-Glo, qHTS (AID 1347061; cut-off not given, nearly all actives have AC50 up to about 37 µM;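 further: cells exposed to compound for 48 hours before readout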). The conditions noted are these: SU-DIPG-XIII viability, CellTiter-Glo ATP luminescence.
Test [3] is described as follows: growth inhibition of DIPG glioma cells, dose response, cell-based, JHH-DIPG-1, MIPE4.0, CellTiter-Glo, qHTS (AID 1347062; cut-off not given, nearly all actives have AC50 up to about 27 µM;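 on AC50: cells exposed to compound for two days before readout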). The conditions noted are these: JHH-DIPG-1 viability, CellTiter-Glo ATP luminescence.
Test [4] can be described thus: growth inhibition of DIPG glioma cells, dose response, cell-based, SU-DIPG-XIII, MIPE5.0, CellTiter-Glo, qHTS (AID 1347064; cut-off not given, nearly all actives have AC50 up to about 23 µM;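 on AC50: cells exposed to compound for 48 hours before the viability read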). The conditions noted are these: SU-DIPG-XIII viability, CellTiter-Glo ATP luminescence.
The nature of test [5]: viability loss in pontine glioma line – cell-based, SU-DIPG-XXV, MIPE5.0, CellTiter-Glo, qHTS, dose response (AID 1347065).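 Further: cells exposed to compound for 48 hours before ATP readout.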 The conditions noted are these: CellTiter-Glo ATP luminescence.
Test [6] is described as follows: SU-DIPG-VI glioma cell viability, MIPE4.0 library, CellTiter-Glo luminescence, qHTS (AID 1347066; cut-off not given, nearly all actives have AC50 up to about 30 µM;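 further: cells exposed to compound for 48 hours before readout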). The conditions noted are these: CellTiter-Glo ATP luminescence.
Test [7] in a line: JHH-DIPG-1 glioma cell viability, MIPE5.0 library, CellTiter-Glo luminescence, qHTS (AID 1347067).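 Further: cells exposed to compound for 48 hours before readout.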 The conditions noted are these: JHH-DIPG-1 glioma viability, CellTiter-Glo ATP luminescence.
Test [8] is described as follows: SU-DIPG-XXV glioma cell viability, MIPE5.0 library, qHTS (AID 1347068; cut-off not given, nearly all actives have IC50 up to about 30 µM;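 on IC50: cells exposed to compound for 48 hours before viability readout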). In general terms: qHTS replaces the single test concentration by a dilution series.
Test [9] is described as follows: sensitizers of A549 cells to miR-34 induction, primary screen, imaging, A549 dox-inducible miR-34, nuclei and caspase counts (AID 1347080;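 active means compounds whose cell count with miR-34 switched on is under 0.7 times the count with it off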). The conditions noted are these: A549 miR-34 inducible, Hoechst nuclei count, 48 h.
Test [10] in a line: survival rescue of mitochondrial mutant cells in low glucose, primary screen, MELAS cybrids, Rieske KO mouse fibroblasts, CellTiter-Glo (AID 1508586;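 active means mean z-score across replicates of 1.96 or higher in either the MELAS or the Rieske mutant cell line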;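 further: z relative to plate mean and SD of compound and empty wells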).
Test [11] in a line: modifiers of HSF1 nuclear foci, imaging, Selleck Cancer Library (AID 1347162; in the data active means plate-normalised HSF1 focus index below about 0.46). The conditions noted are these: human cells, at 10 µM; SSMD: measured here: HSF1 foci SSMD mean; cell count: measured here: cell number; plate-normalised HSF1 focus index: stronger effect = lower value.
A short description of test [12]: growth inhibition of DIPG glioma cells, dose response, cell-based, SU-DIPG-IV, MIPE4.0, CellTiter-Glo, qHTS (AID 1347063; cut-off not given, nearly all actives have AC50 up to about 30 µM;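 further: compound exposure lasted 48 hours before the viability readout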). The conditions noted are these: SU-DIPG-IV viability, CellTiter-Glo ATP luminescence.
Setting [13] is: stronger effect = lower value, cell number ratio, induced over uninduced.
The mark [14] stands for this setting: measured here: relative caspase fold change +Dox/-Dox.
Setting [15] is: measured here: total cells with miR-34 induction, stronger effect = lower value.
Where [16] appears, read: measured here: total cells without miR-34 induction.
Setting [17] is: MELAS cybrid survival, CellTiter-Glo 48 h, stronger effect = higher value.
Setting [18] is: Rieske KO mouse fibroblast survival, CellTiter-Glo 72 h.

A word on the AC50: it is the midpoint of the concentration-response curve, whichever way the signal moves. Consider `O=C(NC[C@H](O)CO)c1ccncc1Nc1ccc(I)cc1F`, for which the AC50 was 0.742 µM (active) in test [1]; 1.32 µM (active) in [2]; 1.48 µM (active) in test [3]; 417 nM (active) in [4]; 0.59 µM (active) in test [5]; 0.332 µM (active) in test [7]. Further, the outcome in test [6] and in test [8] was inactive.
As a reminder, the IC50 is the concentration needed to halve the response being measured. Turning to `CC1(C)C(N(O)C(=O)Nc2ccc(Cl)cc2)N(c2ccc(Cl)cc2)C(=O)N1CC(=O)N/N=C/C=C/c1ccc([N+](=O)[O-])o1` (stereo not given), the AC50 was 7.42 µM (active) in [1]; 26.4 µM (active) in test [2]; 10.5 µM (active) in test [3]; 3720 nM (active) in test [4]; 14.8 µM (active) in [5]; 20.9 µM (active) in [6]. The AC50 in [7] was 6.61 µM (active). Besides, the IC50 in [8] is 18.6 µM (active).
As for `Cc1c(Cn2c(C)nc3c(C(=O)O)cc(N4CCOCC4)cc32)cccc1C(F)(F)F`, the outcome in test [1], in test [2], in test [3], in test [4], in test [5] and in test [6] was inactive. Further, the compound was classed as inactive in test [7] and in test [8]. Also, the figures for the fold change in test [9] (setting [13]) and in test [9] (setting [14]) were 0.907 (inactive) and 0.358, respectively. Also, the cell count came out at 8050 in test [9] (setting [15]) and 8880 in [9] (setting [16]). In addition, the z-score in test [10] (setting [17]) was -0.351 (inactive); in [10] (setting [18]), 0.912.
For `C[C@@]1(c2cc(-c3cncnc3)c(F)cc2F)CCSC(N)=N1`, the outcome in test [1], in test [4], in test [5], in [6], in test [7] and in test [8] was inactive. In addition, the AC50 in test [2] and in [3] was 14.8 µM (active) in each case. Moreover, the results for the fold change in test [9] (setting [13]) and in test [9] (setting [14]) were 0.883 (inactive) and 1.05, respectively. For the same compound, the cell count in test [9] (setting [15]) came to 8550; in test [9] (setting [16]), 9680. For the same compound, the values for the z-score in test [10] (setting [17]) and in [10] (setting [18]) were -0.425 (inactive) and 0.36, respectively.
As to `CC(=O)OCCN1C(=O)c2c(C)nc3ccc(S(=O)(=O)N4CCOCC4)cc3c2C1=O`, the call in test [1], in [2], in test [3], in test [4], in test [5] and in [6] was inactive. The outcome in [7] and in [8] was inactive. The SSMD in test [11] worked out at 2.02. For the same compound, in test [11], the cell count came to 7180. Further, the plate-normalised HSF1 focus index in [11] was 1.12 (inactive).
With `Nc1nc2c(c(=O)[nH]1)N(C=O)[C@H](CNc1ccc(C(=O)N[C@@H](CCC(=O)O)C(=O)O)cc1)CN2`, the result in [1], in [2], in test [3], in test [4], in test [5] and in [6] was inactive. The compound was called inactive in [7] and in [8].
For the compound `COc1cc2c(cc1-c1c(C)noc1C)ncc1[nH]c(=O)n([C@H](C)c3ccccn3)c12`, the compound was classed as inactive in test [1], in test [7] and in test [8]. Besides, the AC50 in test [2] was 10.5 µM (active); in test [3], 23.5 µM (active); in test [12], 13.2 µM (active); in test [6], 4.18 µM (active).
